Source: PubChem BioAssay
MITF act: activators of MITF-driven TRPM1 promoter activity in SK-MEL-5 cells; actives 0.75% (n = 300,000); activation, % at 12.5 µM; SK-MEL-5 TRPM1-promoter luciferase, 24 h; % of positive control, neutral wells = 0;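 active = mean activation of at least 80% with every replicate also reaching 80%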;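 also: 0% = neutral control wells and 100% = parthenolide positive control wells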
Wnt act: activates Wnt/beta-catenin signaling in a reporter cell assay; actives 1.2% (n = 300,000); activator, plate reader; activation, % at 9.35 µM; in the data active = activation above about 30%, passing the limit was not always enough;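 also: 0% = neutral control wells and 100% = positive control wells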
esBAF inh: inhibitors of esBAF chromatin remodeling in mouse ES cells; AID 602393; Bmi1-luciferase knock-in reporter, 24 h; 100% = twice the neutral-well signal; actives 2% (n = 350,000); reporter increase, % at 12.5 µM; in the data active = activation above about 40%;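 also: 0% = median of the plate's neutral control wells and 100% = double that signal; a rise in the Bmi1 reporter signal indicates esBAF inhibition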
EWS-Fli block: EWS/Fli transcriptional activity inhibition | actives 0.67% (n = 350,000) | inhibition, % at 12.6 µM | A673 NR0B1-luciferase reporter, viability-normalised;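 active = mean inhibition of at least 50% after viability correction, with every replicate also passing that limit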;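 also: firefly luciferase signal divided by Alamar Blue viability fluorescence both relative to DMSO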
MITF TRPM1 inh: MITF TRPM1 promoter inhibition in SK-MEL-5 cells | SK-MEL-5 TRPM1 promoter luciferase, 24 h | AID 488899 | actives 0.83% (n = 330,000) | inhibition, % at 12.5 µM;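 active = mean inhibition across replicates of 60% or more, whatever share of single replicates reaches that level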
PAX8 reporter: lowers PAX8-driven luciferase in RMG-I cells. actives 1.2% (n = 360,000). RMG-I TPO-luciferase reporter, SteadyGlo, 24 h. inhibition, % at 12.6 µM. AID 652154;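 active = mean replicate inhibition at least 60% with every replicate also reaching 60%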;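 also: luciferase light reporting Pax8 driven TPO promoter activity; plate controls were median of neutral control wells for no effect and mitoxantrone controls for full effect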
DNA binder FP: binds DNA displacing acridine orange; AC35, µM (top dose mostly 68 µM), for inactives: at the top dose activity change, negative = DNA binding; shares compounds with EWS-Fli block; salmon sperm DNA acridine orange fluorescence polarization; AID 720586; actives 2% (n = 640);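 active = fitted curve reaches a 35% signal fall AC35 below twice the sample's top valid tested dose, actives reach about 48 µM in these data; inactive = the rest, including activity in the rising direction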;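 also: lower polarization ratio signals compound binding to DNA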
The depositor's hits bear a star; ? = inconclusive; . = not tested or not shown. Sampled rows, rich in hits. Any-hit rate of the full collection: about 4%.

SMILES | MITF act | Wnt act | esBAF inh | EWS-Fli block | MITF TRPM1 inh | PAX8 reporter | DNA binder FP
COc1ccc(C=O)cc1COc1ccc([N+](=O)[O-])c(C)c1 | 6 | 0 | -4 | 1 | -7 | 3 | .
CCc1ccc(/C=C2\Oc3ccc(C(=O)OC)cc3C2=O)cc1 | 15 | -1 | . | . | -19 | -44 | .
CC(C)C#Cc1ccc2c(c1)O[C@H](CN(C)Cc1cccnc1)[C@@H](C)CN([C@@H](C)CO)S2(=O)=O | . | . | 16 | 23 | . | 14 | .
O=c1c(Cl)cc(Cl)nn1-c1ccccc1 | -45 | -1 | . | 64* | 44 | 88* | 1%
COCC(=O)N1[C@H](CO)[C@@H](c2ccc(-c3cccc(OC)c3)cc2)C12CN(C(C)=O)C2 | . | . | . | -12 | . | -16 | .
Cc1cc(=O)[nH]c2ccccc12 | -5 | . | 1 | . | 6 | . | .
C[C@@H]1CCCCO[C@H](CN(C)C(=O)Nc2ccc(C(F)(F)F)cc2)[C@H](C)CN([C@H](C)CO)C(=O)c2cc(NS(C)(=O)=O)ccc2O1 | . | . | 9 | 13 | . | -17 | .
CS(=O)(=O)Nc1ccc(C(=O)CSc2nnc(C3CC3)n2C2CC2)cc1 | 1 | 2 | 4 | -1 | 2 | -18 | .
Cc1ccc(/C=C2\SC(=S)N(CCC(=O)NNC(=O)c3ccccc3O)C2=O)cc1 | -22 | -6 | -9 | 51* | 24 | -4 | 5%
O=C1C(=O)N(Cc2cccs2)c2ccccc21 | -4 | -1 | -8 | 65* | 7 | 15 | -9%
CC(C)NC(=O)N(C)C[C@@H]1Oc2cc(C#Cc3ccc(F)cc3)ccc2S(=O)(=O)N([C@H](C)CO)C[C@H]1C | . | . | 1 | 56* | . | . | -9%
C[C@@H]1CCCCO[C@H](CN(C)C(=O)Nc2ccc(F)cc2)[C@H](C)CN([C@H](C)CO)C(=O)c2cc(NS(=O)(=O)c3cccs3)ccc2O1 | . | . | 0 | 6 | . | 6 | .
O=C(NCc1ccccc1)C(=O)Nc1nccs1 | 21 | 1 | 5 | -11 | -16 | -9 | .
COc1ccc(NC(=O)Nc2ccc3c(c2)C(=O)N([C@H](C)CO)C[C@@H](C)[C@H](CN(C)Cc2ccc(C(F)(F)F)cc2)O3)cc1 | . | . | -3 | 2 | . | 12 | .
Cc1ccc(/C=C2\SC(=S)N(CCCC(=O)NNC(=O)c3ccccc3O)C2=O)cc1 | -92 | -6 | -86 | 82* | . | 64* | 9%
COc1cc(-c2coc3c(C(=O)NCc4ccc(C(F)(F)F)cc4)cccc23)ccc1O | . | -3 | 1 | 62* | . | 14 | 7%
CCCNC(=O)N1C[C@H](C)[C@H](OC)CN(C)C(=O)c2ccc(NC(=O)CC)cc2OC[C@H]1C | . | . | 0 | -8 | . | -12 | .
CC1=NN(c2ccc(C)cc2)C(=O)/C1=C\C=C\c1ccccc1 | -35 | ? | . | 61* | 38 | 3 | -13%
CN(C)c1ccc2c(c1)[C@@H]1C[C@@H](CC(=O)NCc3ccc4c(c3)OCO4)O[C@H](CO)[C@@H]1O2 | . | . | 2 | -4 | . | 1 | .
C[C@@H]1CN([C@H](C)CO)C(=O)CCCn2cc(nn2)CO[C@@H]1CN(C)Cc1ccc(C(F)(F)F)cc1 | . | . | 3 | -3 | . | -4 | .
CC(C)(C)[S@](=O)N1Cc2cc(C(=O)NCC(F)(F)F)nc(-c3cccc(-c4cccc(F)c4)c3)c2[C@@H]1CCO | . | . | 8 | 55* | . | 48 | -2%
COc1ccc(/C=C2\SC(=O)N(CCCC(=O)Nc3cc(Cl)ccc3C(=O)O)C2=O)cc1 | -88 | -21 | . | 85* | 89* | 53 | -10%
O=C(C[C@H]1C=C[C@H](NS(=O)(=O)c2ccc(F)cc2)[C@H](CO)O1)NCc1ccc(Cl)c(Cl)c1 | . | . | 9 | -2 | . | 15 | .
CCC(=O)C1CCCN(C(=O)CCc2nnc(-c3ccc4c(c3)OCO4)o2)C1 (stereo not drawn) | 21 | 1 | 33 | -65 | -28 | -45 | .
C[C@H](CO)N1C[C@H](C)[C@@H](CN(C)C(=O)Nc2ccc(F)cc2)Oc2ccc(NC(=O)C3CC3)cc2C1=O | . | . | 6 | . | . | -6 | .
SMILES | MITF act | Wnt act | esBAF inh | EWS-Fli block | MITF TRPM1 inh | PAX8 reporter | DNA binder FP
COCC(=O)Nc1ccc2c(c1)OC[C@H](C)N(C(=O)c1ccncc1)C[C@@H](C)[C@H](OC)CN(C)C2=O | . | . | 2 | 2 | . | . | .
S=C(NCCN1CCOCC1)Nc1ccccc1Cl | 1 | . | . | 83* | 0 | 9 | 0%
COc1ccc(/C=N/Nc2ccc(C(=O)O)cc2)cc1Br | -44 | -6 | -49 | 69* | 42 | 44 | -7%
CN(C(=O)COC(=O)c1cc(-c2ccccc2Cl)nc2ccccc12)C1CCS(=O)(=O)C1 (stereo not drawn) | -2 | -12 | . | 85* | 0 | 28 | -2%
Cc1c(-c2nc(-c3ccc(C(C)(C)C)cc3)no2)n(C)oc1=O | . | 1 | . | 56* | 36 | 19 | 3.5µM*
CCC(=O)Nc1ccccc1Sc1ncnc2scc(-c3ccccc3)c12 | -3 | . | . | . | 5 | 2 | .
Brc1ccccc1C1Cc2nnccc2CN1 (stereo not drawn) | . | 28 | . | 25 | . | 37 | .
Cc1ccc(S(=O)(=O)N(C)C[C@H]2Oc3c(NC(=O)CCCCCC(=O)Nc4ccccc4N)cccc3C(=O)N([C@@H](C)CO)C[C@H]2C)cc1 | . | . | . | . | . | 28 | .
Cc1ccsc1/C=N/Nc1ccc(C(=O)O)cc1 | -63 | 12 | -45 | 71* | ? | 78* | 5%
COC(=O)N/N=C/c1ccc([N+](=O)[O-])s1 | -23 | 1 | -3 | . | 23 | -3 | .
CCCn1nnc(NC(=S)NC(=O)C(C)(C)C)n1 | 7 | -12 | . | 87* | -8 | -21 | 0%
Cc1nc(N)nc(N)c1-c1ccc(Cl)c(Cl)c1 | -27 | -4 | -47 | 53* | 38 | 54 | -6%
CC(=O)N1CCCC(c2cc(C(=O)Nc3ccccc3)no2)C1 (stereo not drawn) | . | -2 | -77 | 75* | . | ? | -2%
C[C@@H]1CN([C@@H](C)CO)C(=O)c2cc(NC(=O)Cc3ccccc3)ccc2O[C@@H](C)CCCCO[C@@H]1CN(C)Cc1ccc2c(c1)OCO2 | . | . | -3 | 5 | . | -3 | .
O=C(c1ccccn1)N1C[C@H]2[C@@H](c3ccccc31)[C@H](CO)N2C(=O)C1CCCCC1 | . | . | -8 | 2 | . | -3 | .
